Here are results for 40 compounds from PubChem BioAssay (Tox21).

Structures are written as SMILES. Results filed as inconclusive are left out. Where a call stands in place of a potency, no number is given. Active and inactive are the calls of the source. Calls follow the shape of the dose curve; as a rule, active = well fitted cell-killing curve with a large enough effect in the repeat runs; inconclusive = weak or mixed curves, or effect the other way; inactive = flat fitted curve, though single readings scatter.

A short description of the assay: Human pregnane X receptor (PXR) small molecule agonists, qHTS cell viability counter screen (AID 1346977). Also: nearly all actives have a fitted effect of over 50% in size. As to conditions: PXR-Luc HepG2 viability, CellTiter-Fluor, 24 h; series mostly up to 92.4 µM. The text has this:
U.S. Tox21 Program National Center for Advancing Translational Sciences [NCATS] NIH Chemical Genomics Center [NCGC] U.S. Environmental Protection Agency [EPA] National Institutes of Environmental Health Sciences [NIEHS] National Toxicology Program [NTP] U.S. Food and Drug Administration [FDA] Tox21 Assay Overview: The human pregnane X receptor (hPXR) regulates the expression of several drug metabolizing enzymes and induction of these proteins is a major mechanism for developing drug resistance in cancer. One such key enzyme catalyzing the drug metabolism is cytochrome P450 3A4 (CYP3A4). Changes in CYP3A4 expression affect drug metabolism, thereby reducing the therapeutic efficacy and altering toxicological response to a drug and which finally causes adverse drug interaction. To screen Tox21 libraries for compounds that activate hPXR-mediated CYP3A4 gene expression, PXR-Luc HepG2 cells were used. Also cytotoxicity of the compounds was tested in parallel by measuring the cell viability using CellTiter-Fluor assay system in the same wells.
Tox21 Assay Protocol Summary: PXR-Luc HepG2 cells were dispensed at 2,000 per well in 5uL of assay medium containing 5% charcoal-stripped FBS into white solid bottom 1536-well plates (Corning Life Sciences, Corning, NY) using a Multidrop Combi (Thermo Scientific, Waltham, MA) dispenser. The assay plates were incubated at 37 C and 5% CO2 for 5hr, and then 23nL of compounds dissolved in DMSO and positive control were transferred using a Pintool station (Wako, San Diego, CA). The assay plates were incubated at 37C and 5% CO2 for 24hr. For cytotoxicity read, after 23hr incubation at 37C, 1uL CellTiter-Fluor reagent (Promega Corporation, Madison, WI) was added to each well of the assay plates using Flying Reagent Dispenser (FRD, Aurora Discovery, San Diego, CA). After 1hr incubation at 37C and 5% CO2, the fluorescence signal was quantified using a ViewLux plate reader (PerkinElmer, Shelton, CT).
In general terms: qHTS replaces the single test concentration by a dilution series.
As to `CNC(=O)NC`, the Potency entry is “inactive”. In the case of `C=CCOc1c(Br)cc(C(C)(C)c2cc(Br)c(OCC=C)c(Br)c2)cc1Br` it was “inactive”. In the case of `O=C(CN1CCN(Cc2ccc3c(c2)OCO3)CC1)N1c2ccccc2Sc2ccccc21`, the Potency entry was “inactive”. In the case of `CC(=O)c1ccc(OCC(=O)N2CCCCC2)cc1` it was “inactive”; in that of `CC(=O)OC(C)(C)Cc1ccccc1`, “inactive”. Under `CCCCCN(CCCOC)C(=O)C(CCC(=O)O)NC(=O)c1ccc(Cl)c(Cl)c1` (stereo not given) stands “inactive”; under `CCCCCC1Nc2cc(C(F)(F)F)c(S(N)(=O)=O)cc2S(=O)(=O)N1` (stereo not given), “inactive”. Under `C[Si]1(C)N[Si](C)(C)N[Si](C)(C)N1` stands “inactive”; under `Cn1c(=O)c2c(ncn2CC2OCCO2)n(C)c1=O`, “inactive”.

With `O=C(O)c1c(Cl)ccc(Cl)c1Cl`, the Potency result is “inactive”.

Take `CCCCC/C=C/CC(=O)OC`: the Potency result was “inactive”. Regarding `CC(=O)/C=C/c1ccco1`, the Potency entry is “inactive”.

On to `CC(=O)Nc1ccc(C)cc1`, for which the Potency result is “inactive”. In the case of `CC(=O)Nc1ncc([N+](=O)[O-])s1` it was “inactive”; in that of `CC(=O)OCCCc1ccccc1`, “inactive”. Under `CCCCC(CC)COC(=O)c1ccccc1` (stereo not given) stands “inactive”; under `C=CCOc1cc(Cl)ccc1C(=O)NCCN(CC)CC`, “inactive”. Consider `Cc1cc(O)c2c(c1)C(=O)c1cccc(O)c1C2=O`, for which the Potency entry is “inactive”. Under `CCCCCC1CCCC(=O)O1` (stereo not given) stands “inactive”; under `CC(=O)OC[C@H]1O[C@@H](OC(C)=O)[C@H](OC(C)=O)[C@@H]1OC(C)=O`, “inactive”; under `Cc1nc2ccccc2c(=O)o1`, “inactive”. With `COc1cc2c3cc1Oc1cc(ccc1O)C[C@@H]1c4c(cc(OC)c(O)c4Oc4ccc(cc4)C[C@@H]3N(C)CC2)CC[N+]1(C)C`, the Potency result is “inactive”.

In the case of `CCC(C)(C)C1CCC(=O)CC1`, the Potency result was “inactive”. For `CCC1COC(=O)O1` (stereo not given), the Potency entry is “inactive”. Turning to `CC(C)CCCCCCOC(=O)C1CCCCC1C(=O)OCCCCCCC(C)C` (stereo not given), the Potency result is “inactive”. Under `CCC(C)N` (stereo not given) stands “inactive”; under `CC(C)CCO`, “inactive”. In the case of `Cc1cccc(Nc2ccncc2S(=O)(=O)NC(=O)NC(C)C)c1` it was “inactive”; in that of `O=c1[nH]c(=O)c2ccccc2o1`, “inactive”. On to `Cc1oc(=O)oc1CN1CCN(c2cc3c(cc2F)c(=O)c(C(=O)O)c2n3C(C)S2)CC1` (stereo not given), for which the Potency result is “inactive”. As for `C=C(C)C(=O)OC`, the Potency result was “inactive”. `NS(=O)(=O)c1cc2c(cc1Cl)NC(C(Cl)Cl)NS2(=O)=O` (stereo not given): the Potency result is “inactive”. In the case of `Cc1ccccc1OCC1CO1` (stereo not given) it was “inactive”. Take `CCCCCCCCCCCCC1CO1` (stereo not given): the Potency result is “inactive”. Under `CCOC(=O)CC(CC(=O)OCC)(OC(C)=O)C(=O)OCC` stands “inactive”.

For `Cc1cccc(C(=O)O)c1[N+](=O)[O-]`, the Potency entry is “inactive”. In the case of `CCCCCCCCCOCC1CO1` (stereo not given), the Potency entry was “inactive”. In the case of `Cc1ccccc1C(=O)N1CC/C(=N\OS(=O)(=O)O)c2ccc(Cl)cc21` it was “inactive”; in that of `CNCc1ccccc1`, “inactive”. Consider `CCNC(=O)/C=C/c1cccc(Br)c1`, for which the Potency entry is “inactive”.
